Assay results from PubChem BioAssay (NCATS).
Records with an inconclusive call do not appear. A call without a number means that no potency is given here. Values without a mark were called inactive. The source made the active and inactive calls. Calls follow the shape of the dose curve; as a rule, active = well fitted inhibition curve with a large enough effect; inconclusive = small, poorly fitted or top-dose-only effect; inactive = no such curve, though single readings can be large or run the other way. Where a SMILES comes first, the peptide text is derived from it. [ ]: non-standard residue; d: D form. ξ: configuration not given here. ξPhe(βξ-Me) = CC(c1ccccc1)C(N)C(=O)O; GABA = NCCCC(=O)O

How the values were obtained:
[1] = tested on: Zika virus NS2B-NS3 protease (unlinked complex); test: Primary screen GU Rhodamine qHTS for Zika virus inhibitors: Unlinked NS2B-NS3 protease assay (AID 1347159); also: nearly all actives have a fitted effect of over 60% in size
Method in brief: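 Compounds, tested up to 114 microM, were incubated for 15 minutes with 25 nM unlinked NS2B-NS3 protease at pH 8.0. Cleavage of 1.5 microM Rhodamine110 substrate was then followed by fluorescence for 15 minutes.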

[2] = tested on: Zika virus NS2B-NS3 protease (linked construct); test: Primary screen NINDS Rhodamine qHTS for Zika virus inhibitors (AID 1347160); also: nearly all actives have a fitted effect of over 55% in size
Method in brief: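 Percent inhibition, normalized to uninhibited and enzyme-free controls, is fitted to a 4-parameter Hill equation. Fluorescence change comes from a 15-min cleavage of 1.5 microM bis-peptide Rhodamine110 substrate by 25 nM linked NS2B-NS3 at room temperature.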
Potency is read from the fitted curve at half-maximal effect.

SMILES	Potency [1]	Potency [2]	activity change, negative = inhibition [1]	activity change, negative = inhibition [2]
O=[N+]([O-])c1cn2c(n1)OCC(OCc1ccc(OC(F)(F)F)cc1)C2 (centres undefined)	inactive	inactive	–	–
CN(C)C1CCN(C(=O)c2ccc(NC(=O)Nc3ccc(-c4nc(N5CCOCC5)nc(N5CCOCC5)n4)cc3)cc2)CC1	inactive	inactive	–	–
Cc1cc(C)nc(NS(=O)(=O)c2ccc(NC(=S)NC(=O)COc3ccc(Br)cc3Cl)cc2)n1	7.08 µM (active)	15.8 µM (active)	–	–
COc1c2c(c(C)c3c1C(=O)OC3)O[C@@]1(C)CCC3(C(C)(C)O)OC(=O)CC[C@]3(C)[C@H]1C2 (some centres undefined)	inactive	inactive	–	–
CC1(C)CC2C=C(C(=O)O)C3COC(=O)C(O)(CO)C23C1 (centres undefined)	inactive	inactive	–	–
CC1NC(=O)CCCNC(=O)C(Cc2c[nH]c3ccccc23)NC(=O)C(C)NC(=O)C(C(C)C)NC(=O)C(C(C)c2ccccc2)NC(=O)C(C(C)C)NC1=O (stereo not drawn) (cyclo([GABA]AV[ξPhe(βξ-Me)]VAW); configuration not given here)	inactive	inactive	–	–
CCCCNc1ncc2c(-c3ccc(F)cc3)nn(CC3CCC(N)CC3)c2n1 (centres undefined)	inactive	inactive	–	–
C=C[C@@](C)(O)CC/C=C(\C)C(=O)O[C@@H]1[C@@H]2O[C@]2(C)[C@H]2[C@H](O[C@@H]3O[C@H](CO)[C@@H](O)[C@H](O)[C@H]3O)OC=C[C@@]12O	inactive	inactive	–	–
COc1ccc(CNC(=O)c2cc(-c3cncc(C)c3)ncc2-c2nccs2)nc1OC	inactive	inactive	–	–
COc1ccc(/C=C\C(=O)O)c(O[C@@H]2O[C@H](CO)[C@@H](O)[C@H](O)[C@H]2O)c1	inactive	inactive	–	–
CC1=C2C[C@H]3O[C@@]3(C)CCC3O[C@@]3(C)C[C@@]2(O)OC1=O (some centres undefined)	inactive	inactive	–	–
CCN(CC)Cc1ccc(C(=O)N(CCc2ccccc2OC)[C@@H]2CCNC2)cc1	inactive	inactive	–	–
Cc1c(F)cc(C(=O)NC2CC2)cc1-c1c(F)cn2c(C(C)(C)C)nnc2c1F	inactive	inactive	–	–
C=C1CC23CC1CCC2C12OC(=O)C(C)(CCC1O)C2C3C(=O)O (centres undefined)	inactive	inactive	–	–
C=CC(=O)Nc1cccc(Nc2nc(Nc3ccc(N4CCN(C(C)=O)CC4)cc3OC)ncc2C(F)(F)F)c1	inactive	inactive	–	–
Oc1ccc2nc(CN3CCC(Cc4ccccc4F)CC3)[nH]c2c1	inactive	inactive	–	–
C[C@@H]1C[C@@H](O)[C@@]23CO[C@@H](O)[C@@H]2CCC[C@@H]3[C@@]12C[C@@H](c1ccoc1)OC2=O	inactive	inactive	–	–
C[C@@H]1O[C@@H](O[C@@H]2[C@@H](O)[C@H](O[C@H]3CC[C@@]4(C)C(CC[C@]5(C)C4CC=C4[C@@H]6CC(C)(C)CC[C@]6(C(=O)O[C@@H]6O[C@H](CO)[C@@H](O)[C@H](O)[C@H]6O)CC[C@]45C)C3(C)C)O[C@H](C(=O)O)[C@H]2O)[C@H](O)[C@H](O)[C@H]1O (some centres undefined)	inactive	inactive	–	–
C[C@@H]1C(=O)O[C@H]2[C@H](O)C34[C@H]5C[C@@H](C(C)(C)C)C36[C@@H](OC(=O)[C@@H]6O)O[C@@]4(C(=O)O5)[C@@]12O (some centres undefined)	inactive	inactive	–	–
Cc1cc(C(=O)N2Cc3cnn(C)c3Nc3ccccc32)ccc1CNC(=O)N1CCC[C@H]1C(=S)N1CCCN(C)CC1	inactive	inactive	–	–
CCOc1ccc2nc(SCCN3CCOCC3)[nH]c2c1	inactive	inactive	–	–
CC1(C)C=CN2C(=O)C3=CCCN3C(=O)[C@@H]2C[C@@]12Nc1ccccc1C2=O	inactive	inactive	–	–
C=C(C)C(=O)O[C@H]1CC2=CC(C/C(C)=C\[C@H]3OC(=O)C(=C)[C@H]13)OC2=O (some centres undefined)	inactive	inactive	–	–
OC/C=C/c1ccc(O[C@@H]2O[C@H](CO)[C@@H](O)[C@H](O)[C@H]2O)cc1	inactive	inactive	–	–
CC(=O)NC1=NN(C(C)=O)C(C)(c2ccccc2)S1 (centres undefined)	inactive	inactive	–	–
COc1cccc(Nc2ncnn3ccc(CN4CC[C@@H](N)[C@H](O)C4)c23)c1	inactive	inactive	–	–

SMILES	Potency [1]	Potency [2]	activity change, negative = inhibition [1]	activity change, negative = inhibition [2]
COc1ccc(-c2ccc3c(N4CCOCC4)nc(N4CC(C)OC(C)C4)nc3n2)cc1CO (centres undefined)	inactive	inactive	–	–
CC[C@@](C)(Nc1ccnc(-c2c[nH]c3ncccc23)n1)C(=O)NCC(F)(F)F	inactive	inactive	–	–
COC(=O)C12C(=O)C(C)=C(O)C1(C)C(C)=CC1C3(CO)CCC(O)C(C)(C)C3CCC12C (centres undefined)	inactive	inactive	–	–
CNS(=O)(=O)CC1CCC(N(C)c2ncnc3[nH]ccc23)CC1 (centres undefined)	inactive	inactive	–	–
CC1(c2nc3c(C(N)=O)cccc3[nH]2)CCCN1 (centres undefined)	inactive	inactive	–	–
Oc1ccc(CNc2ccccc2F)c2cccnc12	inactive	inactive	–	–
CCOC(=O)Nc1cc(-c2ccc(C)c(NS(C)(=O)=O)c2)nn2c(C)nnc12	inactive	inactive	–	–
Cn1cc(-c2ccc3nnc(Sc4ccc5nn(C)cc5c4)n3n2)cn1	inactive	inactive	–	–
CC1=CC(=O)CC(C)(CO)C1(O)/C=C/C(C)O[C@@H]1O[C@H](CO)[C@@H](O)[C@H](O)[C@H]1O (some centres undefined)	inactive	inactive	–	–
Cn1nnc(-c2ccc(-c3ccc(N4C[C@H](COP(=O)(O)O)OC4=O)cc3F)cn2)n1	inactive	inactive	–	–
C=C1CCC2C(C(C)(C)O)CCC2(C)CC(O)C(=C)CCC1O (centres undefined)	inactive	inactive	–	–
CC12CCC3c4ccc(OC5OC(C(=O)O)C(O)C(O)C5O)cc4CCC3C1CCC2O (centres undefined)	inactive	inactive	–	–
C[C@@H]1O[C@@H](O[C@H]2[C@H](O)[C@@H](O)[C@H](OC[C@H]3O[C@@H](OC(=O)[C@]45CCC(C)(C)C[C@H]4C4=CCC6[C@@]7(C)CC[C@H](O[C@@H]8OC[C@H](O)[C@H](O[C@@H]9O[C@H](CO)[C@@H](O)[C@H](O)[C@H]9O)[C@H]8O)[C@@](C)(CO)C7CC[C@@]6(C)[C@]4(C)CC5)[C@H](O)[C@@H](O)[C@@H]3O)O[C@@H]2CO)[C@H](O)[C@H](O)[C@H]1O (some centres undefined)	–	–	4.91% [at 19.1 µM]	3.05% [at 10.7 µM]
COC(=O)N[C@H](C(=O)N1[C@@H]2CC[C@@H](C2)[C@H]1c1nc2ccc(-c3ccc4c(c3)C(F)(F)c3cc(-c5cnc([C@@H]6CCC7(CC7)N6C(=O)[C@@H](NC(=O)OC)C(C)C)[nH]5)ccc3-4)cc2[nH]1)C(C)C	inactive	inactive	–	–
CC1(C)C2CC=C(COC3OC(COC4OCC(O)(CO)C4O)C(O)C(O)C3O)C1C2 (centres undefined)	inactive	inactive	–	–
CS(=O)(=O)N(CC(=O)NCC1CC1)c1cc(C(F)(F)F)ccc1Cl	inactive	inactive	–	–
O=C(OC1C=C(CO)C2C(OC3OC(CO)C(O)C(O)C3O)OC=CC12)c1ccc(O)cc1 (centres undefined)	inactive	inactive	–	–
COC(=O)c1cc(OC)cc(OC)c1C(=O)c1c(OC)cc2c(c1O)C1CCCC(C)(O2)O1 (centres undefined)	inactive	inactive	–	–
CCOc1cc(C)c(Cl)cc1S(=O)(=O)n1cnc2ccccc21	inactive	inactive	–	–
CC(=O)/C=C/[C@H]1[C@](C)(O)[C@@H](O)[C@H](OC(C)=O)C2C(C)(C)CCC[C@@]21C (some centres undefined)	inactive	inactive	–	–
CC1COC(Nc2ccc3ncnc(Nc4ccc(OCc5nccs5)c(Cl)c4)c3c2)=N1 (centres undefined)	inactive	inactive	–	–
c1cc(Nc2cc(C3CC3)[nH]n2)nc(Nc2ccc3nc[nH]c3c2)n1	inactive	inactive	–	–
COC(=O)C1=CO[C@@H](O[C@@H]2O[C@H](CO)[C@@H](O)[C@H](O)[C@H]2O)[C@H]2[C@@H]1C=C[C@@]21C=C([C@H](C)O)C(=O)O1	inactive	inactive	–	–
CC[C@@H](O)C[C@@H]1C(C)=C[C@@H]2CCCC[C@@H]2[C@@]1(C)C(=O)O	inactive	inactive	–	–
COCCOc1ccc(N2CCN(CCn3ncc4c3nc(N)n3nc(-c5ccco5)nc43)CC2)cc1	inactive	inactive	–	–
CCOC(=O)c1sc(NC(=O)[C@H](C(C)C)n2c(=O)[nH]c3ccccc3c2=O)nc1C	inactive	inactive	–	–
